Measured values: PubChem BioAssay AID1508602 (The Scripps Research Institute Molecular Screening Center, 2020)
Values joined by “and” are separate entries in the source; they are usually repeats but may differ in a detail not shown here. Equal entries are not always repeated. About 6,800 (1%) of roughly 650,000 compounds were called active. No stated cut-off is given here; in the data, active means activation above about 4.9%; inactive means the rest. The entries come from a sample that favours actives as a whole. A structure can be active in one record and inactive in another.

Target: G-protein coupled receptor 151 (Homo sapiens) (UniProt Q8TDV0)
Assay: activators of human GPR151, primary screen, cell-based, PathHunter beta-arrestin, luminescence (AID 1508602);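 further: 0% = median of compound wells and 100% = cells with positive control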
Details: PathHunter beta-arrestin GPR151 cells, at 11.2 µM, stronger effect = higher value

Chain of G-protein coupled receptor 151 (Homo sapiens) (Q8TDV0 whole entry, looked up): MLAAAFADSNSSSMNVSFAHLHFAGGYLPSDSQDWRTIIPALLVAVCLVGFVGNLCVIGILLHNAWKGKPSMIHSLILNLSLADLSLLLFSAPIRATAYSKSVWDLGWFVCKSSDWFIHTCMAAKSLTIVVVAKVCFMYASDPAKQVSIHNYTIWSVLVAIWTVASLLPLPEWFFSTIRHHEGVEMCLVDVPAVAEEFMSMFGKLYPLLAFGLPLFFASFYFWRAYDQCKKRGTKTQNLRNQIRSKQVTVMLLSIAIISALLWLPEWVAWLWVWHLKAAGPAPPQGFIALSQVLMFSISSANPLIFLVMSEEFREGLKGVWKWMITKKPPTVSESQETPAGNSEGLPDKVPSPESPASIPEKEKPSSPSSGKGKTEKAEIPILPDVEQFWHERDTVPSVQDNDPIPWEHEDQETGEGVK

| Structure (SMILES) | activation |
| --- | --- |
| CC(C)Oc1ccc(C(=O)Nc2sc3c(c2C(N)=O)CCCC3)cc1 | -0.378% (inactive) |
| O=C1CCC(CCC(=O)N2CCCC2)(Cc2cccc3ccccc23)N1 (stereo unspecified) | 0.278% (inactive) |
| Cc1ccc(NC(=O)CSc2nnc(-c3ccc(N)cc3)n2C)cc1Cl | 5.78% (active) |
| Cc1ccc(CNC(=O)CCCCCn2c(SCc3cc(=O)n4ccccc4n3)nc3ccsc3c2=O)cc1 | 1.39% (inactive) |
| CCCNc1nc(N2CCOCC2)nc2cc(OC)c(OC)cc12 | -0.145% (inactive) |
| O=C(CC1=CCCCC1)NCC1Cc2cc(F)cc(-c3cncnc3)c2O1 (stereo unspecified) | -1.03% (inactive) |
| CCC(C)C(=O)NCc1nnc2n1CCN(C(=O)c1sc(C)nc1C)CC2 (stereo unspecified) | -0.99% (inactive) |
| CC(=O)NC(CC(=O)O)c1ccc(F)cc1 (stereo unspecified) | 6.23% (active) |
| COc1ccc(N2C(=O)C(=O)/C(=C(/O)c3ccccc3)C2c2ccc(Cl)cc2)cc1 (stereo unspecified) | -0.225% (inactive) |
| CC(=O)c1cccc(-c2nc(Nc3ccc(Oc4ccccc4)cc3)c3ncn(-c4ccsc4)c3n2)c1 | 5.34% (active) |
| O=C(C1CC12CCN(Cc1c(F)cccc1F)CC2)N1CCN(Cc2ccccc2)CC1 (stereo unspecified) | -0.828% (inactive) |
| O=C(Nc1ccc(Br)cc1Cl)N1CCN(c2ncccn2)CC1 | -0.59% (inactive) |
| CSCCNc1nc2nonc2nc1NC1CC1 | 0.51% (inactive) |
| CCc1nn(CCCN2CCN(c3cccc(Cl)c3)CC2)c(=O)n1CCOc1ccccc1 | 5.41% (active) and -0.0264% (inactive) and -0.848% (inactive) |
| Cc1cc(OCC(=O)NNC(=O)COc2ccc(Br)cc2Br)cc(C)c1Cl | 0.12% (inactive) |
| COc1ccc(-c2cnn3ccc(Nc4ccc(O)cc4)nc23)c(OC)c1 | -0.387% (inactive) |
| COc1cc(C2C(C(=O)Nc3ccccn3)=C(C)NC3=C2C(=O)CCC3)cc(OC)c1OC (stereo unspecified) | 0.722% (inactive) |
| COc1ccc(C2CC(c3cccs3)=NN2C(=O)CSc2nnc(CNC(=O)c3cccc(C)c3)n2Cc2ccccc2)cc1 (stereo unspecified) | -0.0797% (inactive) |
| Cc1csc(NC(=O)CSc2nnc(Cc3cccn3C)n2-c2ccccc2)n1 | 0.245% (inactive) |
| COc1cc2c(cc1/C=C(\C#N)c1nc3ccccc3[nH]1)OCO2 | 0.566% (inactive) |
| COc1ccccc1NC(=O)Nc1ccnn1C1CCN(C(=O)CCc2ccccc2)CC1 | 0.323% (inactive) |
| Cc1ccc2c(CNCc3ccccc3Cl)c(C(=O)O)n(Cc3ccccc3)c2c1 | 2.57% (inactive) |
| Cc1ccc(Nc2nc(-c3ccccn3)cs2)cc1C | 11.2% (active) |

| Structure (SMILES) | activation |
| --- | --- |
| CC(C)(C)c1cnnn1-c1ccc(C(=O)/C=C\c2ccco2)cc1 | 0.0135% (inactive) |
| CCOc1ccc(C(=O)Nc2ccccc2I)cc1[N+](=O)[O-] | 2.03% (inactive) |
| CCOC(=O)C1=C(CC)OC(N)=C(C#N)C1c1ccc(C(F)(F)F)cc1 (stereo unspecified) | 5.43% (active) |
| Cc1ccc(NC(=O)c2c[nH]c(=O)[nH]c2=O)cc1S(=O)(=O)N1CCCCC1 | -0.749% (inactive) |
| CC(C)(C)c1ccc(OCCCCNCCO)cc1 | 0.146% (inactive) |
| Cc1c(C)c2ccc(O)c(I)c2oc1=O | 0.449% (inactive) |
| CCCCCCOC(=O)c1cc(C(=O)OCCCCCC)c(C)nc1C | 6.55% (active) |
| COc1ccc(CNC2CCCN(c3nc(C)c4ccc(C)cc4n3)CC2)cc1OC (stereo unspecified) | -0.801% (inactive) |
| Cc1cccc(NC(=O)CCn2c(=O)oc3ccccc32)c1 | -0.466% (inactive) |
| COc1cc(NC(=O)NCCN2CCN(c3ccccc3)CC2)cc(OC)c1 | 0.531% (inactive) |
| C/C(CC(=O)Nc1cccc(F)c1)=N\NC(=O)c1cccc(C)c1 | 0.312% (inactive) |
| CC(Nc1ccc(-c2cccc(C=O)c2)cn1)c1ccc(F)cc1 (stereo unspecified) | 3.31% (inactive) |
| Cc1ncc(CO)c(/C=N/NC(=O)c2cc3c(s2)CCC(C)C3)c1O (stereo unspecified) | -0.38% (inactive) |
| Cc1ccc(-n2cc(-c3ccccc3)c3c(N4CC(C)OC(C)C4)ncnc32)cc1 (stereo unspecified) | 7.76% (active) |
| O=C(COc1ccc(CO)cc1)Nc1ccc(Cl)c(Cl)c1 | 8.11% (active) |
| O=c1c2c3c(sc2nc(SCc2cccc(Br)c2)n1-c1ccccc1)CCC3 | 0.0499% (inactive) |
| COc1ccc(C(=O)Nc2ccc(S(=O)(=O)N(C)C3CCCCC3)cc2)cc1 | -0.159% (inactive) |
| Cc1[nH]nc(Nc2cccc(C(F)(F)F)c2)c1[N+](=O)[O-] | 0.158% (inactive) |
| Cc1nc(=S)[nH]c(C)c1CCC(=O)O | 0.381% (inactive) |
| COc1ccc(-c2noc(-c3ccc(Br)cc3)n2)cc1 | -0.475% (inactive) |
| CC1(C)Oc2ccc(C(=O)N3CCOCC3)cc2N(CC(=O)Nc2ccccc2)C1=O | -0.343% (inactive) |
| C[C@H]1Cc2c(COc3ccccc3)nc3c(c2CO1)CN(C(=O)Nc1cccc(C#N)c1)CC3 | -0.449% (inactive) |
| CC[n+]1cc(C)ccc1/C=C/c1ccc(N(C)C)cc1 | 5.25% (active) |
